cardiac RTF act – cardiac RTF calcium sensitivity activators, primary screen, biochemical, IANBD-TnC fluorescence, EC20 calcium; AID 493008, 2010; activation, % at 7.2 µM; 340,000 compounds, 0.24% hits; Troponin I, cardiac muscle (Homo sapiens) + Troponin T, cardiac muscle (Homo sapiens) + …; IANBD-labeled TnC RTF fluorescence at EC20 calcium; 0% EC20 calcium, 100% full calcium;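 active = activation above the mean over all tested compounds plus 3 SD, cut at about 30% in these data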;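 note: rise in fluorescence read as greater calcium sensitivity of cardiac thin filaments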
Keap1-Nrf2 PPI – Keap1-Nrf2 protein-protein interaction inhibitors, primary screen, biochemical, fluorescence polarization, single point. Kelch-like ECH-associated protein 1 (Homo sapiens), Q14145. Keap1 Kelch-Nrf2 peptide fluorescence polarization, 1536-well. inhibition, % at 9.4 µM. 340,000 compounds, 0.15% hits. AID 504523, 2011; in the data active = inhibition above about 12%;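 note: human Keap1 Kelch domain with fluorescein labeled Nrf2 9mer peptide probe; higher means more block of Keap1 binding to Nrf2 peptide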
Target sequence (Q14145 whole entry, looked up, the tested form may be a part): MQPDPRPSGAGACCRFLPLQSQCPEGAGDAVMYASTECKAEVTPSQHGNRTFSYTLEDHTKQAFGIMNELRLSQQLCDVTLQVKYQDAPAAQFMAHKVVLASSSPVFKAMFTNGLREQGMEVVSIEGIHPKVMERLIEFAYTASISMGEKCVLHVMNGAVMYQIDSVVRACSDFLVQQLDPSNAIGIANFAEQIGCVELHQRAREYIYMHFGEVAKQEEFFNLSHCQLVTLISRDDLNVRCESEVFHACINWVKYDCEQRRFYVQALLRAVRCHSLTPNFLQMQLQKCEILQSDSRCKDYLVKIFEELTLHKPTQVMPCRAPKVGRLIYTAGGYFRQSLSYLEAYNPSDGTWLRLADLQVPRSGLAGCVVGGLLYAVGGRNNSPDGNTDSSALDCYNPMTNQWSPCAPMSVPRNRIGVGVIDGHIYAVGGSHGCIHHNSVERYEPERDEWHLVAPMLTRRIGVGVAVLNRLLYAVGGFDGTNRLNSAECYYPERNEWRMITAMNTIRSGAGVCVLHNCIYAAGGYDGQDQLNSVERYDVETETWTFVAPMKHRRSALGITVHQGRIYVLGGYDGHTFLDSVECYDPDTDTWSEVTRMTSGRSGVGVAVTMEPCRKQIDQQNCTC
RTF Ca sens inh – cardiac RTF calcium sensitivity inhibitors, primary screen, biochemical, IANBD-TnC fluorescence, EC70 calcium. inhibition, % at 7.15 µM. 340,000 compounds, 0.12% hits. Troponin I, cardiac muscle (Homo sapiens) + Troponin T, cardiac muscle (Homo sapiens) + …. IANBD-labeled cardiac RTF, Ca2+ fluorescence;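 active = inhibition above the mean inhibition of all tested compounds plus 3 SD, cut at about 17% in these data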;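 note: assay run at fixed EC70 calcium of 1.6 mM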
eLon inh – inhibitors of E. coli Lon protease, primary screen, biochemical, fluorescence polarization; P0A9M0; purified E. coli Lon protease; inhibition, % at 7.94 µM; 360,000 compounds, 0.42% hits; in the data active = inhibition above about 13%, passing the limit was not always enough
LANA DNA inh – inhibitors of KSHV C-LANA binding to DNA, primary screen, biochemical, fluorescence polarization, FAM-LBS DNA, MBP-C-LANA, single point. Kaposi's sarcoma herpesvirus LANA C-terminal domain (residues 932-1162) DNA binding. inhibition, % at 9 µM. 340,000 compounds, 0.078% hits;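 active = highest replicate inhibition at or above 60% at 9 µM, even if other replicates fall short; inactive = all replicates below 60% inhibition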
E coli Lon conf – E. coli Lon protease inhibitor retest, confirmation, biochemical, fluorescence polarization. shares compounds with eLon inh. inhibition, % at 7.94 µM. purified E. coli Lon. 1,400 compounds, 31% hits. AID 602230, 2012; in the data active = inhibition above about 16%
Of the large screens only hits and unclear results are named; the others gave an inactive call (follow-up assays come after a bar, where shown). An excerpt weighted towards active compounds, which were near 0.82% of everything screened.

O=C1/C(=C\c2ccco2)SC(=S)N1c1ccc(O)cc1	none
CN1CCc2cc3c(c4c2[C@H]1[C@H](O)c1ccccc1-4)OCO3	eLon inh 58.9 | E coli Lon conf 26.6
CNC(=S)N1N=C(c2ccc(Br)cc2)CC1c1ccc(Br)cc1 (stereo not given)	none
O=C(Nc1ccccc1C(=O)NC1CC1)c1ccccc1F	none
CN(C)c1ccc(NC(=O)CSc2nc3c(c(=O)[nH]2)CCCC3)cc1	none
O=C(O)CCCNc1cc(N2CCN(C(=O)c3ccco3)CC2)c2noc3c2c1C(=O)c1ccccc1-3	eLon inh 26 | E coli Lon conf 132
COc1ccc(Cn2cc(CN3CC(N4CCCC4)CS3(=O)=O)nn2)cc1 (stereo not given)	none (no result: cardiac RTF act, Keap1-Nrf2 PPI, RTF Ca sens inh, LANA DNA inh)
O=C(COC(=O)C1CC(O)CN1S(=O)(=O)c1ccc(Cl)cc1)c1cccc(Cl)c1 (stereo not given)	eLon inh 71.8 | E coli Lon conf inactive
O=C1c2cccc3c(N4CCCCC4)ccc(c23)C(=O)N1CCO	cardiac RTF act 75.6, eLon inh 125.9 | E coli Lon conf inactive
Cc1ccc(S(=O)(=O)CNC(=S)c2ccc3ccccc3c2)cc1	eLon inh 20 | E coli Lon conf inactive
CN1CCN(CC(C)(C)NS(=O)(=O)c2ccc(Cl)cc2)CC1	none
COc1ccc(-c2cc(NC=O)c3ncc(-c4cnn(C)c4)n3c2)cc1	none (no result: cardiac RTF act, Keap1-Nrf2 PPI, RTF Ca sens inh, LANA DNA inh)
O=c1oc2cc(O)ccc2cc1S(=O)(=O)c1ccccc1	eLon inh 18.7 | E coli Lon conf 43.0
O=c1[nH]nc(-c2ccc(F)cc2)cc1Cc1ccccc1	eLon inh 31.5 | E coli Lon conf inactive
C/C(=N/NC(=O)CNC(=O)/C=C/c1ccccc1)c1ccco1	none
CC(C)N1C(=O)C(=O)N(CC(=O)N2CCc3ccccc32)C1=O	none
OC(C#Cc1ccccn1)c1cccs1 (stereo not given)	eLon inh 30 | E coli Lon conf inactive
Cc1cc2cc(CNC(=O)COc3ccccc3)ccc2n1C	none
Nc1c(N(CCC2=CCCCC2)C(=O)C2CC2)c(=O)[nH]c(=O)n1Cc1ccccc1	none
CC(C)(CN1CCc2ccccc2C1)NS(=O)(=O)c1ccc(Cl)cc1	eLon inh 17 | E coli Lon conf inactive
CCOc1ccccc1NC(=O)Nc1cccc(NC(C)=O)c1	none
COc1ccc(CCNC(=O)c2ccc3c(c2)N(Cc2ccc(F)cc2)CCS3)c(OC)c1	eLon inh 18.5 | E coli Lon conf inactive
C[C@@H]1CN([C@@H](C)CO)C(=O)CCCn2nncc2CO[C@H]1CN(C)C(=O)Nc1ccc(F)cc1	none (no result: cardiac RTF act, Keap1-Nrf2 PPI, RTF Ca sens inh, LANA DNA inh)
Cc1ccc(C2C(C(=O)c3ccco3)=C(O)C(=O)N2c2nnc(C)s2)cc1 (stereo not given)	none
O=C(Nc1cccc(S(=O)(=O)N2CCCCCC2)c1)C1CC(=O)N(c2ccc3c(c2)OCCO3)C1 (stereo not given)	eLon inh 22.3 | E coli Lon conf inactive
Cc1ccc(N(CC(O)CN2CCOCC2)S(=O)(=O)c2ccc([N+](=O)[O-])cc2)cc1 (stereo not given)	eLon inh 16.7 | E coli Lon conf inactive
CCOc1ccccc1OCC(=O)Nc1cccc(S(=O)(=O)N2CCCCCC2)c1	eLon inh 60.0 | E coli Lon conf inactive
O=C(N/N=C/c1c[nH]c2ccccc12)c1cc(Cl)ccc1O	none
O=[N+]([O-])c1ccc(O)c(/C=N/n2cnc3ccccc32)c1	none
COc1c(O)cccc1[C@H](O)C1CCN(CCc2ccc(F)cc2)CC1	eLon inh 70.7 | E coli Lon conf inactive
Cc1ccc(-n2nc3c(c2NC(=O)c2ccccc2)CS(=O)(=O)C3)cc1C	none
Nc1ccc(C(=O)O)c(O)c1	none
CCCN=C1N(C)C[C@@H]2[C@@H]3C(=O)N(C)C(=O)[C@@H]3[C@](Cc3ccccc3)(C(=O)OC)N12	none
Cc1ccc(OCC(=O)N2CCN(S(C)(=O)=O)CC2)cc1	eLon inh 50.4 | E coli Lon conf inactive
COc1ccc(N=NC2=C(O)CC(C)(C)CC2=O)c(OC)c1	eLon inh 22.3 | E coli Lon conf inactive
C=CCN1C(=O)c2cccc3c(N4CCCCC4)ccc(c23)C1=O	cardiac RTF act 73.9, eLon inh 114.3 | E coli Lon conf inactive
c1cncc(Nc2c3ccccc3nc3ccccc23)c1	eLon inh 25.1 | E coli Lon conf inactive
COC(=O)Cc1c(C)c2ccc(OC(=O)c3ccccc3)cc2oc1=O	eLon inh 33 | E coli Lon conf 28
COc1cccc(C2C3CN(C)CC=C3C(C#N)=C(N)C2(C#N)C#N)c1OC (stereo not given)	eLon inh 52.8 | E coli Lon conf 16.4
Cc1ccc(C(=O)NCC(=O)N2CCN(c3ccccc3O)CC2)s1	none (no result: cardiac RTF act, Keap1-Nrf2 PPI, RTF Ca sens inh, LANA DNA inh)
Cc1ccc(C2N(c3ccccc3)C(=O)N3CCCN23)cc1 (stereo not given)	eLon inh 36.0 | E coli Lon conf inactive
CN(C)Cc1ccccc1-c1cccc2nccn12	eLon inh 16.9 (no result: cardiac RTF act, Keap1-Nrf2 PPI, RTF Ca sens inh, LANA DNA inh) | E coli Lon conf inactive
N#C/C(=C\c1ccc(N2CCOCC2)o1)C(=O)Nc1ccc(O)cc1	none (no result: cardiac RTF act, RTF Ca sens inh)
CC(=O)Nc1c(C#N)c(-c2ccccc2)c(C#N)c(=O)n1-c1ccc(C)cc1	none (no result: cardiac RTF act, Keap1-Nrf2 PPI, RTF Ca sens inh, LANA DNA inh)
CC(Sc1ncnc2sc(-c3ccccc3)cc12)C(=O)NCC1CCCO1 (stereo not given)	none
COc1cc(OC)cc(C(=O)NCc2ccc3c(c2)cc(C)n3C)c1	eLon inh 45.7 | E coli Lon conf inactive

Screening results as filed in PubChem.
